The entries come from a sample that favours hits as a whole.
ALOX12 inh = Primary qHTS assay for inhibitors of human arachidonate 12S-lipoxygenase (ALOX12): Round 2 | Polyunsaturated fatty acid lipoxygenase ALOX12 (Homo sapiens), P18054 | purified 12hLO, xylenol orange hydroperoxide absorbance | Potency, µM (doses to about 108 µM), inactives show at the highest dose activity change, negative = inhibition, most hits filed as inhibitors | actives 1.1% (n = 580,000) | AID 1671190, 2021; also: % is scaled to controls: 0 for no effect and ±100 for the full control effect
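Purified human 12hLO at 150 nM in 25 mM Hepes, 0.01% Triton X-100, pH 7.0, preincubated 15 min at room temperature with compound. Reaction started with 40 uM arachidonic acid, 30 min at room temperature. Hydroperoxide measured by Fe-xylenol orange, 573/405 nm absorbance ratio.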
G9a inh = qHTS Assay for Inhibitors of Histone Lysine Methyltransferase G9a | Histone-lysine N-methyltransferase EHMT2 (Homo sapiens), Q96KQ7 | G9a H3K9 monomethylation, AlphaScreen, 2 h | Potency, µM (highest dose often 102 µM), for inactives: at the highest dose activity, negative = inhibition, most hits filed as inhibitors | actives 8.8% (n = 350,000) | AID 504332, 2011; also: % is scaled to controls: 0 for no effect and ±100 for the full control effect; nearly all actives have a fitted effect of over 75% in size
Target sequence (Q96KQ7 913-1193 limits assumed): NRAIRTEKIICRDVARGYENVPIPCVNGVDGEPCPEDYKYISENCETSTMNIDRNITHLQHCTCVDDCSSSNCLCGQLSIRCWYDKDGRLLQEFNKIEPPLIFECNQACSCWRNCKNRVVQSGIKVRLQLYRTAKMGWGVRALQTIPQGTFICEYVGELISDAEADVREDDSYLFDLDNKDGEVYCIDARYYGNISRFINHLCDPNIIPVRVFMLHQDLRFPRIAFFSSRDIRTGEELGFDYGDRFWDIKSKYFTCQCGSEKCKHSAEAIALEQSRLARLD
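Methyltransferase reactions run at room temperature for 2 h (20 nM enzyme, 500 nM biotin-H3K9 peptide, 20 uM SAM) after a 15 min compound preincubation; product detected by AlphaScreen beads and anti-H3K9me1 antibody.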
GRP78 ERSR act = qHTS for Inducers of the Endoplasmic Reticulum Stress Response (ERSR) in Human Glioma: qHTS | AID 602332, 2012 | Potency, µM, inactives show at the top dose activation, usual class: activators | U87-MG GRP78 promoter luciferase reporter, 16 h | actives 0.02% (n = 420,000); also: series mostly up to about 76 µM; % of control where 0% means no effect; nearly all actives have a fitted effect of over 35% in size
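Stably transfected U87-MG human glioma cells carrying a GRP78-based luminescent sensor were seeded at 1000 cells/well, pin-dosed with compounds and incubated 16 h. Luciferase reagent was then added, and end-point luminescence was read after 10 min at room temperature.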
VDR inh = Inhibitors of the vitamin D receptor (VDR): qHTS | VDR-SRC2-3 peptide fluorescence polarization, 2 h | Potency, µM, for the others: max response, negative = inhibition, most hits filed as inhibitors | actives 0.93% (n = 400,000); also: % is scaled to controls: 0 for no effect and ±100 for the full control effect
Target sequence (P11473 whole entry, looked up): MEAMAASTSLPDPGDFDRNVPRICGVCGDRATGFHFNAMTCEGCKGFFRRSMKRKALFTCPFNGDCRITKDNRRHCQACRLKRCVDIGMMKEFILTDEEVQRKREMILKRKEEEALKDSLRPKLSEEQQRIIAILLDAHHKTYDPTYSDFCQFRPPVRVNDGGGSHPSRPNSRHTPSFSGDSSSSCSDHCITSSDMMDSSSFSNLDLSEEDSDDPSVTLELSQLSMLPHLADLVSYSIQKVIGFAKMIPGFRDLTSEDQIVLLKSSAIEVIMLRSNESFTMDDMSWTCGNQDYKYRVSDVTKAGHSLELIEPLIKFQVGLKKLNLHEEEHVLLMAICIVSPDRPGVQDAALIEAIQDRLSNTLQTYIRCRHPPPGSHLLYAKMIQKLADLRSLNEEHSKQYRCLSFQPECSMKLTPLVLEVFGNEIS
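Reagent solutions, kept cold and dark, are dispensed first; compounds are then pinned in at 23 nl, plates briefly spun, and incubated 2 h at ambient temperature. Inhibition of VDR–SRC2-3 peptide binding is read by fluorescence polarization.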
Sfp inh = qHTS Assay for Inhibitors of Bacillus subtilis Sfp phosphopantetheinyl transferase (PPTase); 4'-phosphopantetheinyl transferase ffp (Bacillus subtilis), Q9F4F7; Biochemical Sfp PPTase activity, qHTS; Potency, µM, for the others: largest response in the series, negative = inhibition, usual class: inhibitors; actives 3.5% (n = 310,000); AID 1490, 2009;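 also: the enzyme is Sfp with the accession as filed and its product quenches rhodamine fluorescence; 0% = enzyme reaction without inhibitor and -100% = no enzyme wells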
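Fluorescence-quenching assay with 15 nM Sfp, 5 uM rhodamine-CoA and 12.5 uM BHQ-2-labelled ybbR peptide in pH 7.6 Hepes/MgCl2 buffer. Enzyme was pre-incubated with compound for 15 min at room temperature. Rate was taken from the 30-min fluorescence change (525/598 nm).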
* marks the source's active call; other numbers are inactive results; ? = inconclusive; / = no result given; ! = a repeat was not active; [ ] = another dose, or the depositor's remark. Calls follow the shape of the dose curve; as a rule, active = well fitted curve in the direction sought with a large enough effect; inconclusive = small, poorly fitted or top-dose-only effect, or another doubt; inactive = no such curve, though single readings can be large; an effect the other way counts as inactive or inconclusive. Potency is read from the fitted curve at half-maximal effect.

SMILES	ALOX12 inh	G9a inh	GRP78 ERSR act	VDR inh	Sfp inh
O=C(Cc1ccccc1F)Nc1cc(S(=O)(=O)N2CCOCC2)ccc1N1CCOCC1	-16%	3%[12.7 µM]	-1%	-7%	/
COc1ccc(OC)c(Nc2nc(-c3sc(NC(=O)c4ccccc4)nc3C)cs2)c1	/	31%[12.7 µM]	/	/	-10%
COc1cc(CN2CCN(S(=O)(=O)c3ccccc3)CC2)cc(OC)c1OC	?	28µM*	-3%	2%	?
Cc1ccc(-c2nnc3ccc(SC(C)C(=O)O)nn23)cc1 (configuration not stated)	32µM*	3.5µM*	-1%	-14%	?
Cc1nn(-c2ccc(C(F)(F)F)cc2)c(C)c1[C@@H]1C=C[C@@H](NC(=O)c2cccnc2)C1	13%[176 µM]	/	/	/	/
Clc1ccccc1-c1nc(Nc2ccncc2)c2ccccc2n1	?	16%[0.501 µM]	0%	35µM*	-4%
CC(C)c1ccc(O)c(=O)cc1	22µM*	/	/	/	/
O=C1CCCc2c1cc(-c1ccccc1)n2-c1ccccc1	11%	45µM*	-1%	-12%	14%
O=C(COC(=O)CCc1c[nH]c(=O)[nH]1)Nc1cccc(Cl)c1	-16%	40µM*	-2%	-7%	-11%
CCSc1nc(N)c2c(n1)NC1=C(C(=O)CC(C)(C)C1)C2c1cccs1 (configuration not stated)	-8%	/	/	/	/
Cc1ccc(NC(=O)C(OC(=O)c2cc(C)oc2C)c2ccccc2)cc1 (configuration not stated)	1%	79µM*	-3%	9%	11%
O=C(NC(=S)Nc1cccnc1Cl)c1ccco1	?	56µM*	-2%	0%	-29%
NS(=O)(=O)c1cccc(NC(=O)CCCNC(=O)c2ccc(Cl)cc2)c1	-29%	19%	-2%	34%	14%
Nc1nc2c([nH]c(=S)n2C2OC(CO)C(O)C2O)c(=O)[nH]1 (configuration not stated)	/	/	2%	?	45µM*
CCCCOc1ccc(NC(=O)COc2ccc(C)c(C)c2)c2cccnc12	-14%	/	/	/	/
c1ccc2oc(SCc3cn4ccsc4n3)nc2c1	-3%	?	-4%	-4%	50µM*
O=C(Nc1ccccc1)Nc1ccc(Cl)nc1Cl	3.2µM*	/	3%	1%	/
CCC(Sc1ccc2nnc(-c3cccnc3)n2n1)C(=O)O (configuration not stated)	-22%	50µM*	-2%	-15%	11%
Cc1ccc(S(=O)(=O)Nc2nc3c(s2)C(=O)CC(C)(C)C3)cc1	?	50µM*	2%	9%	11%
Cc1cc(C)cc(NC(=O)Cn2nnc(C(=O)NCc3ccccc3Cl)c2N)c1	-12%	1.1µM*	-14%	7%	14%
Cc1nn(-c2ccccc2)c(OC(=O)C(C)(C)C)c1Sc1ccccc1	?	4µM*	-4%	79µM*	/
COc1cccc(CN2CCc3nc(N(C)Cc4cccnc4)[nH]c(=O)c3CC2)c1	86%	/	/	/	/
Cc1cc2oc(C(=O)Nc3ccc(F)cc3)cc(=O)c2cc1C	-17%	/	/	/	/
CCc1ccc(CCC(=O)N2CCC(C(=O)Nc3cc(C)ccn3)CC2)cc1	10%	/	/	/	/
COc1ccccc1Cn1[nH]nnc1=S	22µM*	3.2µM*	-10%	-15%	40µM*
SMILES	ALOX12 inh	G9a inh	GRP78 ERSR act	VDR inh	Sfp inh
Cn1c(CSCc2ccc(F)cc2)n[nH]c1=S	?	/	-2%	-3%	-7%
COc1cc(C(=O)N2CCN(c3nccs3)CC2)cc(Cl)c1OC	5%	/	/	/	/
Cc1ccsc1/C=C1\SC(=S)N(CC2CCCO2)C1=O (configuration not stated)	-22%	5µM*	10%	-1%	9%
NS(=O)(=O)c1ccc(NC(=S)NCc2ccc3c(c2)OCO3)cc1	?	/	5%	0%	20µM*
O=C(C1=C(O)C(=O)N(c2nc3ccc(Cl)cc3s2)C1c1ccco1)c1ccco1 (configuration not stated)	7.9µM*!	?	-2%	?	/
Cc1ccccc1CN1C(=O)C(C)Sc2ccc(-c3ccco3)cc21 (configuration not stated)	16µM*	/	-3%	/	/
COc1cc(/C=N/NC(=O)CNc2cccc(C(F)(F)F)c2)ccc1OC(=O)c1ccccc1F	4%	/	/	/	/
CN(CC(=O)N1c2ccccc2OCC1c1ccccc1)Cc1nc2ccccc2c(=O)[nH]1 (configuration not stated)	11%	/	/	/	/
CCc1cc2c(=O)n(Cc3ccco3)c(SCC(=O)N(C)C3CCS(=O)(=O)C3)nc2s1 (configuration not stated)	-8%	?	1%	?	7.9µM*
CCCCN	3%	/	/	/	/
CCOc1c(Br)cc(/C=C/C(=O)c2ccc(F)cc2)cc1OC	3%	/	/	/	/
O=C(c1ccccc1)[C@@H]1[C@@H]2C(=O)N(c3ccc(F)cc3)C(=O)[C@@H]2C2CCCN21 (some centres not stated)	?	/	-13%	?	89µM*
Cc1nnc(C)n1/N=C/c1c(O)ccc2ccccc12	-11%	7%[2.33 µM]	-7%	-5%	-27%
CCc1cccc(C)c1Nc1c(-c2ccc(F)cc2)nc2sccn12	0%	?	-3%	-14%	/
COc1ccc(Nc2nc3ccccc3nc2NS(=O)(=O)c2cccc(Cl)c2)c(OC)c1	13%	/	/	/	/
O=C(CCCN1C(=O)/C(=C\c2ccco2)SC1=S)Nc1ccc(O)cc1C(=O)O	28µM*	10µM*	-8%	?	50µM*
O=C(O)c1ccc(-c2ccc(CNC3CCCC3)o2)cc1	-24%	/	/	/	/
Cc1ccc(S(=O)(=O)NCCc2ccc(S(N)(=O)=O)cc2)cc1	?	14µM*	1%	3%	5%
C=CCOc1cccc(C2/C(=C(/O)c3ccccc3)C(=O)C(=O)N2CCN2CCOCC2)c1 (configuration not stated)	-5%	?	0%	-8%	13%
CCOc1ccccc1NC(=O)CC1CCCN(c2cnn(CC3CC3)c(=O)c2)C1 (configuration not stated)	7%	/	/	/	/
CCN(CC)c1ccc(NC(=O)CN2CCN(CC(=O)Nc3ccc(OC)cc3)CC2)cc1	0%	11µM*	-7%	-1%	1%
COc1ccc(CN2CCOc3ccc(C(=O)NCc4ccccc4F)cc3C2)c(OC)c1	1%	/	/	/	/
N#CCOc1ccc(NC(=O)c2n[nH]c(=O)c3ccccc23)cc1	13%	/	/	/	/
CNC[C@H](CC1CCCCC1)NC[C@H](Cc1ccccc1)NCCC12CC3CC(CC(C3)C1)C2	0%	45µM*	-12%	-5%	45µM*
